The nature of experiment [1]: A549 cell viability effects, profiling panel, calcein-AM fluorescence, 48 h, basal (AID 1162). The following applies: higher = more signal.
Experiment [2] in a line: adipocyte viability effects, profiling panel, cell-based, 3T3-L1 adipocytes, calcein-AM fluorescence, 48 h, basal (AID 1163). To be noted: 3T3-L1 adipocytes viability, higher = more signal.
Experiment [3] can be described thus: HepG2 cell viability effects, profiling panel, calcein-AM fluorescence, 48 h, basal (AID 1164). To be noted: higher = more signal.
Experiment [4] can be described thus: MM1S cell viability effects, profiling panel, calcein-AM fluorescence, 48 h, basal (AID 1165).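 Also: viability of MM1S multiple myeloma cells under basal unstimulated conditions.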 To be noted: higher = more signal.
Experiment [5] in a line: basal RPMI8226 viability, no added stimulus, profiling panel, cell-based, calcein-AM fluorescence, 48 h, PK04 Diversity Set (AID 1166).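 Also: cells grown under basal conditions without added stimulus.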 The following applies: RPMI8226 myeloma viability, higher = more signal.
The nature of experiment [6]: basal HepG2 mitochondrial membrane potential changes, profiling panel, cell-based, JC-1 fluorescence, 24 h, 100 nL compound (AID 1167). To be noted: higher = more signal.
A short description of experiment [7]: basal 3T3-L1 adipocyte mitochondrial potential changes, profiling panel, cell-based, JC-1 fluorescence, 3T3-L1 adipocytes, 24 h, 100 nL compound (AID 1168). The following applies: JC-1 mitochondrial fluorescence, higher = more signal, called active from +8 up or from −8 down.
Experiment [8] is described as follows: basal RPMI8226 mitochondrial membrane potential changes, profiling panel, cell-based, JC-1 fluorescence, 24 h, 100 nL compound (AID 1169). The following applies: RPMI8226 myeloma, JC-1 mitochondrial potential fluorescence, higher = more signal.
Experiment [9] can be described thus: basal MM1S mitochondrial membrane potential changes, profiling panel, cell-based, JC-1 fluorescence, 24 h, 100 nL compound (AID 1170). To be noted: higher = more signal.
Experiment [10] is described as follows: A549 lung cancer cell viability effects, profiling panel, resazurin fluorescence, 24 h, PK04 Diversity Set (AID 1171). The following applies: higher = more signal, called active from +8 up or from −8 down. In general terms: Resazurin is reduced to fluorescent resorufin, in cell work by metabolically active cells.

Structures are written as SMILES. The source made the active and inactive calls.
Also: test concentration not given here.

Turning to `CCCNC(=O)[C@@]1(Sc2ccc(C)cc2)CC(=O)N(C2Cc3ccccc3C2)[C@@H]1c1ccc(CO)cc1I`, the z-score was 0.877 in experiment [1]; 0.331 in [2]; 0.544 in experiment [3]; -1.54 in [4]; -1.85 in experiment [5]; -0.574 in [6]. Further, the z-score was -0.0979 (inactive) in [7], -0.778 in experiment [8], -0.987 in experiment [9] and 0.309 (inactive) in experiment [10].

With `CCCCC=C[C@@H](NC(=O)OCc1ccccc1Cl)c1ccccc1`, the z-score in experiment [1] is -1.28; in [2] it was -1.2; in experiment [3], -0.661; in [4], -0.919; in experiment [5], -0.871; in experiment [6], 0.359. Further, the z-score in experiment [7] was -0.337 (inactive); in experiment [8], -0.623; in experiment [9], -1.03; in experiment [10], 0.297 (inactive).

For `CC(C)C(CO)N1C(=O)[C@@H]2[C@H]3C(=O)OCC=C[C@H]3OC23C=CCN(c2ccc(Cl)cc2)C(=O)[C@@H]13` (stereo not given in full), the z-score in experiment [1] was -0.713; in [2], 0.556; in experiment [3] it was 0.813; in [4], 1.04; in experiment [5] it was -0.356; in [6] it was 0.465. Moreover, the z-score in experiment [7] is 0.959 (inactive); in [8], -0.212; in experiment [9] it was 0.497; in experiment [10] it was 0.504 (inactive).

For `CN1C(=O)C2C=CC(C(O)c3cccn3C)N(Nc3ccc([N+](=O)[O-])cc3[N+](=O)[O-])C2C1=O` (stereo not given), the z-score is -0.49 in experiment [1]; -1.35 in [2]; -0.678 in experiment [3]; -2.1 in [4]; 0.16 in experiment [5]; -1.58 in experiment [6]. Further, the z-score in experiment [7] was -1.16 (inactive); in experiment [8], 0.647; in experiment [9], -0.0962; in experiment [10] it was -1.03 (inactive).

For `CCOC(=O)C[C@H]1[C@H](OC(=O)Cc2ccc3c(c2)OCO3)[C@@H](NC(=O)c2ccc3ccccc3n2)c2cc(OCCCO)ccc2N1C(=O)c1ccccc1`, the z-score in experiment [1] was 0.776; in experiment [2], 0.288; in experiment [3] it was 0.731; in [4], 0.26; in experiment [5] it was -1.09; in experiment [6] it was 2.52. The z-score in experiment [7] is 0.0925 (inactive); in experiment [8] it was -0.169; in experiment [9], -1.07; in [10] it was 0.231 (inactive).

As to `COc1cc2c(cc1O)C(c1cccs1)N(Cc1cc3c(cc1Br)OCO3)CC2` (stereo not given), the z-score in experiment [1] was -1.67; in experiment [2], -0.406; in experiment [3] it was -3.83; in experiment [4], -3.19; in [5] it was -4.43; in [6] it was -3.57. Besides, the z-score in experiment [7] was -0.0381 (inactive); in experiment [8], -0.976; in experiment [9], -0.488; in [10], -0.741 (inactive).

As for `O=C1OCCC=C[C@H]2OC34C=CCN(c5ccc6ccccc6c5)C(=O)[C@H]3N(CCCO)C(=O)[C@@H]4C12` (stereo not given in full), the z-score was 0.167 in experiment [1]; 1.41 in [2]; -0.16 in experiment [3]; 0.441 in experiment [4]; -0.556 in experiment [5]; -0.458 in [6]. In addition, the z-score is 0.241 (inactive) in experiment [7], -0.0315 in [8], -0.89 in experiment [9] and -0.391 (inactive) in [10].

`C#CCN([C@@H](Cc1ccccc1)C(=O)OC)[C@@H](/C=C/C1CC1)[C@H](O)Cc1ccccc1`: the z-score in [1] was -1.03; in experiment [2], -0.347; in experiment [3] it was -1.38; in experiment [4], -3.12; in [5], -2.25; in experiment [6] it was 0.993. Also, the z-score in experiment [7] was -0.21 (inactive); in experiment [8], -1.03; in experiment [9] it was -1.51; in experiment [10], 2.25 (inactive).

As for `CN(C)C(=O)[C@]1(CCC(=O)OC(C)(C)C)N=C(c2ccc(OCCCO)cc2)O[C@@H]1c1ccccc1CN=[N+]=[N-]`, the z-score in [1] is -0.307; in experiment [2], 0.911; in experiment [3], 0.697; in experiment [4], 0.545; in experiment [5], 0.259; in experiment [6], 1.74. Moreover, the z-score in [7] is -0.682 (inactive); in [8], 0.124; in experiment [9], -0.412; in experiment [10], 0.669 (inactive).

In the case of `CC1CC/C=C\[C@H]2OC34C=CCN(C(C)C)C(=O)[C@H]3N(CCO)C(=O)[C@@H]4C2C(=O)O1` (stereo not given in full), the z-score in [1] is 0.649; in experiment [2], 0.668; in experiment [3], -0.255; in [4], 0.824; in experiment [5] it was -1.11; in experiment [6] it was 0.813. The z-score in experiment [7] was 0.691 (inactive); in experiment [8], 0.021; in experiment [9], 1.65; in experiment [10], -0.969 (inactive).

For the compound `CCCCN1CC=CC23O[C@@H]4/C=C\CCC(C)OC(=O)C4[C@H]2C(=O)N(CCCO)[C@@H]3C1=O` (stereo not given in full), the z-score is -0.615 in [1]; 1.57 in [2]; -0.241 in experiment [3]; 1.04 in experiment [4]; -0.386 in [5]; -0.534 in experiment [6]. Moreover, the z-score in experiment [7] was 0.276 (inactive); in [8], 0.635; in [9], 0.71; in experiment [10] it was -0.523 (inactive).

Take `NC(=O)[C@H]1[C@@H]2C(=O)O[C@@H](c3ccccc3)[C@@H](c3ccccc3)N2[C@@H](c2ccc(OCCO)cc2)[C@]12C(=O)Nc1ccc(C#CCCO)cc12`: the z-score in experiment [1] is 0.0067; in experiment [2], 0.272; in [3], 0.456; in experiment [4], 0.227; in [5], 0.167; in [6], -0.202. Besides, the z-score in [7] was -0.383 (inactive); in experiment [8] it was -0.398; in experiment [9] it was -1.18; in [10] it was -0.0196 (inactive).

Regarding `O=C1N(Cc2ccccc2)c2ccccc2C[C@]12N=C(c1ccc(OCCCO)cc1)O[C@@H]2c1ccccc1`, the z-score is -1.25 in [1]; -0.372 in experiment [2]; -3.54 in experiment [3]; -2.32 in experiment [4]; -3.88 in [5]; -1.05 in experiment [6]. Also, the z-score is 0.162 (inactive) in experiment [7], -1.22 in experiment [8], -2.58 in experiment [9] and -2.07 (inactive) in experiment [10].

`CCOC(=O)C[C@H]1[C@H](OC(=O)c2cc3ccccc3oc2=O)[C@@H](NC(=O)c2ccccc2)c2cc(OCCCO)ccc2N1C(=O)c1ccccc1`: the z-score is 0.102 in experiment [1]; 1.36 in experiment [2]; -0.521 in experiment [3]; -0.836 in [4]; -2.3 in experiment [5]; 1.23 in [6]. Moreover, the z-score in experiment [7] was 0.434 (inactive); in [8] it was -0.954; in experiment [9], 0.185; in experiment [10] it was -0.238 (inactive).

For the compound `CCN(CC)c1ccc(N2CC=CC34O[C@@H]5/C=C\CCCOC(=O)C5[C@H]3C(=O)N(C(C)CO)[C@@H]4C2=O)cc1` (stereo not given in full), the z-score in experiment [1] is 0.838; in experiment [2], -0.536; in experiment [3], 1.43; in experiment [4] it was 1.67; in [5], 0.403; in experiment [6], 0.8. The z-score in experiment [7] is 0.744 (inactive); in experiment [8], -0.441; in experiment [9], 0.135; in experiment [10] it was 0.0032 (inactive).

The values above are taken from PubChem BioAssay.
